Hit rate of the full screen: of about 5,600 compounds, about 780 (14%) were called active. Roughly 3% stayed inconclusive and do not appear here.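 The calls were made as follows: active = mean signal decrease across replicates above about 35% based on untreated-well scatter, with enough replicates individually passing (limit read from the data); inconclusive = no rule stated though some were filed; inactive = the rest.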 A selection follows.
Test: NIH3T3 cell viability loss – cherry-pick, single point, cytotoxicity control for T. cruzi proliferation inhibitor project, confirmation (AID 651742);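 also: 0% = median of neutral control wells and 100% = median of positive control wells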
Settings: NIH/3T3 viability, CellTiter-Glo ATP luminescence, 90 h; at 8.35 µM; active compounds read high

Compound | cytotoxicity (signal decrease)
C[C@H](CO)N1C[C@H](C)[C@H](CN(C)S(=O)(=O)c2ccc(F)cc2)OCCCC[C@H](C)Oc2ccc(NS(=O)(=O)c3ccc(Cl)cc3)cc2C1=O | 22.2% (inactive)
CC(C)NC(=O)Nc1ccc2c(c1)C(=O)N([C@H](C)CO)C[C@H](C)[C@H](CN(C)C(=O)Nc1ccc(C(F)(F)F)cc1)OCCCC[C@@H](C)O2 | -9.66% (inactive)
C[C@@H]1CN([C@@H](C)CO)C(=O)c2cc(NC(=O)Nc3cccc4ccccc34)ccc2O[C@H]1CN(C)Cc1ccc(Oc2ccccc2)cc1 | 18.9% (inactive)
C[C@@H]1CN([C@H](C)CO)C(=O)Cc2cc(NC(=O)Cc3ccccc3)ccc2O[C@H]1CN(C)Cc1ccc(Oc2ccccc2)cc1 | 1.79% (inactive)
Cc1ccc(S(=O)(=O)N2C[C@@H](O)COC[C@@H]3O[C@H](CC(=O)NCc4ccc(Cl)c(Cl)c4)CC[C@H]32)cc1 | 3.54% (inactive)
C[C@@H]1CN([C@@H](C)CO)C(=O)c2cc(NC(=O)Nc3ccc(C(F)(F)F)cc3)ccc2O[C@@H](C)CCCCO[C@H]1CN(C)C(=O)c1ccccc1 | 23.5% (inactive)
C[C@@H]1CN([C@@H](C)CO)S(=O)(=O)c2ccc(C#CCN(C)C)cc2O[C@H]1CN(C)C(=O)C1CC1 | 19.8% (inactive)
C[C@@H]1CCCCO[C@@H](CN(C)Cc2ccc(Cl)c(Cl)c2)[C@H](C)CN([C@H](C)CO)C(=O)c2cc(NC(=O)Nc3ccc(F)cc3)ccc2O1 | 3.22% (inactive)
C[C@H]1CN([C@@H](C)CO)S(=O)(=O)c2ccc(C3=CCCC3)cc2O[C@@H]1CN(C)Cc1ccccc1 | 42.4% (active)
O=S(=O)(c1ccc(F)cc1)N1CCCCN2[C@H](C1)[C@H](c1ccc(C3=CCCCC3)cc1)[C@@H]2CO | 12.6% (inactive)
C[C@@H]1CN([C@@H](C)CO)C(=O)c2cc(C#CC3CCCCC3)cnc2O[C@H]1CN(C)S(=O)(=O)c1ccccc1 | 17.3% (inactive)
COc1ccc(NC(=O)N(C)C[C@H]2OCCCC[C@H](C)Oc3ccc(NC(=O)Nc4ccc(C(F)(F)F)cc4)cc3C(=O)N([C@@H](C)CO)C[C@@H]2C)cc1 | -11.5% (inactive)
COc1ccccc1C#Cc1ccc([C@H]2[C@H](CO)N3CCCCN(C(=O)C4CCC4)C[C@@H]23)cc1 | 50.3% (active)
C[C@@H]1CN([C@H](C)CO)S(=O)(=O)c2ccc(C3=CCCC3)cc2O[C@H]1CN(C)Cc1ccccc1F | 32% (inactive)
O=C(c1ccncc1)N1CCCCN2[C@H](CO)[C@H](c3ccc(-c4ccccc4)cc3)[C@H]2C1 | 6.21% (inactive)
C[C@@H]1CCCCO[C@H](CN(C)C(=O)NC2CCCCC2)[C@H](C)CN([C@H](C)CO)C(=O)c2cc(NC(=O)Nc3ccc(F)cc3)ccc2O1 | -12.7% (inactive)
C[C@@H]1CN([C@H](C)CO)C(=O)c2cc(C#Cc3ccccn3)cnc2O[C@H]1CN(C)Cc1ccccc1 | -3.21% (inactive)
C[C@@H]1CN([C@@H](C)CO)C(=O)c2cc(NC(=O)Nc3ccc4c(c3)OCO4)ccc2O[C@@H]1CN(C)Cc1ccc(Oc2ccccc2)cc1 | 22.6% (inactive)
O=C(c1ccccn1)N1CC[C@@H]2[C@H]1c1cc(-c3ccccc3)ccc1N[C@@H]2CO | 3.39% (inactive)
CC(C)C#Cc1ccc2c(c1)O[C@H](CN(C)Cc1ccccc1)[C@H](C)CN([C@@H](C)CO)S2(=O)=O | 41.7% (active)

Compound | cytotoxicity (signal decrease)
C[C@@H]1CCCCO[C@H](CN(C)S(=O)(=O)c2cccs2)[C@H](C)CN([C@H](C)CO)C(=O)c2cc(NS(=O)(=O)c3ccc(F)cc3)ccc2O1 | -5.09% (inactive)
CC(C)C#Cc1ccc([C@H]2[C@H](CO)N3CCCCN(C(=O)NC(C)C)C[C@@H]23)cc1 | 13.1% (inactive)
OC[C@@H]1Nc2ccc(-c3cccc(F)c3)cc2[C@H]2[C@@H]1CCN2Cc1ccncc1 | 9.48% (inactive)
N#C[C@@H]1[C@@H](c2ccc(C#Cc3cccc(F)c3)cc2)[C@@H](CO)N1C(=O)C1CCC1 | 29.1% (inactive)
CS(=O)(=O)N1[C@@H](C#N)[C@H](c2ccc(C#CC3CCCCC3)cc2)[C@@H]1CO | 4.86% (inactive)
O=S(=O)(Cc1ccccc1)N1CCCCN2[C@@H](CO)[C@H](c3ccc(-c4cccnc4)cc3)[C@@H]2C1 | 5.7% (inactive)
Cc1ccccc1-c1ccc([C@@H]2[C@H](CO)N3CCCCN(S(=O)(=O)c4ccc(F)cc4)C[C@@H]23)cc1 | 43.8% (active)
Cc1ccc(S(=O)(=O)Nc2ccc3c(c2)C(=O)N([C@H](C)CO)C[C@H](C)[C@H](CN(C)C(=O)Nc2ccc(F)cc2)OCCCC[C@H](C)O3)cc1 | -4.04% (inactive)
COCC(=O)N1[C@H](CO)[C@@H](c2ccc(C#Cc3ccccc3F)cc2)[C@@H]1C#N | -6.81% (inactive)
C[C@H](CO)N1C[C@H](C)[C@@H](CN(C)S(=O)(=O)c2ccc(F)cc2)Oc2cc(C3=CCCC3)ccc2S1(=O)=O | 50.5% (active)
CC(C)CC#Cc1cnc2c(c1)C(=O)N([C@@H](C)CO)C[C@@H](C)[C@H](CN(C)C(=O)Cc1ccncc1)O2 | -12% (inactive)
COc1ccccc1-c1ccc2c(c1)O[C@H](CN(C)S(=O)(=O)c1ccc(C)cc1)[C@@H](C)CN([C@H](C)CO)S2(=O)=O | 26.4% (inactive)
CCCC#Cc1ccc([C@@H]2[C@@H](C#N)N(C(=O)C3CCCC3)[C@@H]2CO)cc1 | 14.1% (inactive)
Cc1cc(C(=O)Nc2cccc3c2O[C@@H](CN(C)Cc2ccc(C(=O)Nc4ccccc4N)cc2)[C@H](C)CN([C@@H](C)CO)C3=O)n(C)n1 | 6% (inactive)
Cc1ccc(-c2ccc([C@H]3[C@H](CO)N4CCCCN(Cc5cncnc5)C[C@@H]34)cc2)cc1 | 20% (inactive)
C[C@H]1CCCCO[C@H](CN(C)Cc2ccc(C(F)(F)F)cc2)[C@@H](C)CN([C@@H](C)CO)C(=O)c2cc(NC(=O)C3CCCCC3)ccc2O1 | -5.99% (inactive)
O=C(C[C@@H]1C[C@@H]2c3cc(NC(=O)c4ccc5c(c4)OCO5)ccc3O[C@@H]2[C@@H](CO)O1)NCc1ccc(Cl)cc1 | -20.7% (inactive)
Cc1noc(C)c1S(=O)(=O)Nc1ccc2c(c1)C(=O)N([C@@H](C)CO)C[C@H](C)[C@@H](CN(C)C(=O)Nc1cccc3ccccc13)OCCCC[C@H](C)O2 | 7.99% (inactive)
COc1ccc(S(=O)(=O)N(C)C[C@H]2Oc3c(NC(=O)Nc4cccc5ccccc45)cccc3C(=O)N([C@@H](C)CO)C[C@H]2C)cc1 | 19.4% (inactive)
COCC(=O)N(C)C[C@@H]1Oc2ncc(C#Cc3ccccc3OC)cc2C(=O)N([C@@H](C)CO)C[C@H]1C | 1.95% (inactive)

Compound | cytotoxicity (signal decrease)
N#Cc1ccc(-c2ccc3c(c2)[C@@H]2[C@@H](CCN2C(=O)Cc2ccncc2)[C@@H](CO)N3)cc1 | 8.03% (inactive)
N#C[C@@H]1[C@H](c2ccc(C#Cc3cccc(F)c3)cc2)[C@@H](CO)N1C(=O)C1CCCC1 | -6.1% (inactive)
C[C@@H]1CN([C@@H](C)CO)C(=O)c2cc(NC(=O)Cc3ccccc3)ccc2O[C@@H]1CN(C)Cc1ccc(Oc2ccccc2)cc1 | 27.9% (inactive)
CC(C)NC(=O)N1[C@H](C#N)[C@H](c2ccc(C#CC3CCCCC3)cc2)[C@H]1CO | -28% (inactive)
O=C(C1CCC1)N1CCCCN2[C@H](CO)[C@H](c3ccc(-c4cccc(F)c4)cc3)[C@@H]2C1 | 30.8% (inactive)
COc1ccccc1NC(=O)N1CCCCN2[C@H](C1)[C@H](c1ccc(-c3ccccc3)cc1)[C@@H]2CO | 33.3% (inactive)
C[C@H](CO)N1C[C@H](C)[C@H](CN(C)C(=O)Nc2ccc3c(c2)OCO3)Oc2ncc(C#Cc3cccc(F)c3)cc2C1=O | 66.2% (active)
C[C@@H]1CN([C@@H](C)CO)C(=O)CCCn2cc(nn2)CO[C@@H]1CN(C)S(=O)(=O)c1ccccc1F | -3.89% (inactive)
CN(C)C(=O)c1ccc(-c2ccc([C@H]3[C@@H](CO)N4CCCCN(CC5CC5)C[C@H]34)cc2)cc1 | -1.46% (inactive)
CCC(=O)N1CC[C@@H]2[C@@H](CO)N(C)c3ccc(-c4cccc(OC)c4)cc3[C@@H]21 | -4.46% (inactive)
C[C@@H]1CN([C@H](C)CO)C(=O)c2cccc(NC(=O)c3cnccn3)c2O[C@@H]1CN(C)Cc1ccc(C(=O)Nc2ccccc2N)cc1 | 32.5% (inactive)
OC[C@H]1[C@H](c2ccc(-c3cccc(F)c3)cc2)[C@@H]2CN(Cc3cncnc3)CCCCN12 | 13.1% (inactive)
CN1C(=O)c2cc(NC(=O)Nc3ccccc3F)ccc2OC[C@H]2O[C@H](CC(=O)NCc3ccc(-c4ccccc4)cc3)CC[C@H]21 | 8.3% (inactive)
C[C@@H]1CN([C@@H](C)CO)S(=O)(=O)c2ccc(-c3cccc(F)c3)cc2O[C@@H]1CN(C)S(=O)(=O)c1ccccc1 | 46.5% (active)
C[C@H]1CN([C@@H](C)CO)C(=O)c2cc(C#CC3CCCCC3)cnc2O[C@H]1CN(C)S(=O)(=O)c1ccccc1 | 4.57% (inactive)
C[C@H](CO)N1C[C@H](C)[C@H](CN(C)S(=O)(=O)c2ccccc2)Oc2ncc(-c3cccc(C(F)(F)F)c3)cc2C1=O | 33.1% (inactive)
CCC(=O)N1CC[C@@H]2[C@@H](CO)N(C)c3ccc(-c4ccc(F)cc4)cc3[C@@H]21 | -22.3% (inactive)
COc1ccc(S(=O)(=O)Nc2ccc3c(c2)C(=O)N([C@H](C)CO)C[C@@H](C)[C@@H](CN(C)CC2CCCCC2)OCCCC[C@@H](C)O3)cc1 | 33.5% (inactive)
COCC(=O)N1CC[C@@H]2[C@@H](CO)Nc3ccc(-c4cccc(C#N)c4)cc3[C@@H]21 | 2.33% (inactive)
O=C(Nc1ccccc1F)N1CCCCN2[C@H](CO)[C@@H](c3ccc(-c4cccnc4)cc3)[C@H]2C1 | 5.63% (inactive)

Source: PubChem BioAssay AID651742 (Broad Institute, 2012)
